# From PubChem BioAssay (NCATS)
# Results filed as inconclusive are left out. A call without a number means that no potency is given here. Values without a mark were called inactive. Activity calls are given as the source filed them. Calls come from the whole dose curve; as a rule, active = well fitted inhibition curve with a large enough effect; inconclusive = small, poorly fitted or top-dose-only effect; inactive = flat fitted curve, though single readings scatter.
# How the values were obtained:
# PAD = assay: qHTS profiling for inhibitors of Plasmodium falciparum proliferation (AID 504749); note: potency is the fitted concentration of half-maximal effect; conditions: P. falciparum in erythrocytes, SYBR Green DNA, 72 h; series mostly up to 28.7 µM
# Outline: (§1)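 SYBR Green fluorescence (ex 485 nm, em 535 nm) reports parasite DNA after 72 h compound exposure of infected red cells at 0.3% parasitemia, 2.5% hematocrit; signal normalized to 0.29 uM artemisinin and vehicle wells.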
# PC15 = assay: as above; conditions: P. falciparum in erythrocytes, SYBR Green DNA, 72 h; series mostly up to 28.7 µM
# Outline: as §1
# PC26 = assay: as above; conditions: P. falciparum in erythrocytes, SYBR Green DNA, 72 h; series mostly up to 28.7 µM
# Outline: as §1
# PC49 = assay: as above; conditions: P. falciparum in erythrocytes, SYBR Green DNA, 72 h; series mostly up to 28.7 µM
# Outline: as §1
# SC27B = assay: as above; conditions: P. falciparum in erythrocytes, SYBR Green DNA, 72 h; series mostly up to 28.7 µM
# Outline: as §1
# TAB109 = assay: as above; conditions: P. falciparum in erythrocytes, SYBR Green DNA, 72 h; series mostly up to 28.7 µM
# Outline: as §1
# TAB113 = assay: as above; conditions: P. falciparum in erythrocytes, SYBR Green DNA, 72 h; series mostly up to 28.7 µM
# Outline: as §1
# TAB165 = assay: as above; conditions: P. falciparum in erythrocytes, SYBR Green DNA, 72 h; series mostly up to 28.7 µM
# Outline: as §1
# W2 = assay: as above; conditions: P. falciparum in erythrocytes, SYBR Green DNA, 72 h; series mostly up to 28.7 µM
# Outline: as §1
# KB-3-1 = assay: Cytotoxic Profiling of Annotated Libraries Using Quantitative High-Throughput Screening (AID 1296008); conditions: Five cell lines viability, CellTiter-Glo ATP luminescence, 48-72 h; max response: active compounds read low
# Outline: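 Cells exposed to compounds for 48 or 72 hr at 37 degrees Celsius. Viability read as ATP-coupled luminescence with CellTiter-Glo after 10 min at room temperature.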
# Note: nearly all actives have a fitted effect of over 60% in size.
SMILES,Potency (PAD),Potency (PC15),Potency (PC26),Potency (PC49),Potency (SC27B),Potency (TAB109),Potency (TAB113),Potency (TAB165),Potency (W2),max response (KB-3-1) [%]
COc1cc(C)c(/C=C/C(C)=C/C=C/C(C)=C/C(=O)O)c(C)c1C,inactive,inactive,inactive,inactive,inactive,inactive,inactive,inactive,inactive,-4.57
CCCCCCCCCCCC(=O)OCC(O)CO (stereo not given),inactive,inactive,inactive,inactive,inactive,inactive,inactive,inactive,inactive,4.65
Nc1nccs1,inactive,inactive,inactive,inactive,inactive,inactive,inactive,inactive,inactive,-12.3
O=C(NNCS(=O)(=O)O)c1ccncc1,inactive,inactive,inactive,inactive,inactive,inactive,inactive,inactive,inactive,-1.07
O=S(=O)(O)CCCS(=O)(=O)O,inactive,inactive,inactive,inactive,inactive,inactive,inactive,inactive,inactive,0.835
CCC(Cc1c(I)cc(I)c(O)c1I)C(=O)O (stereo not given),inactive,inactive,inactive,inactive,inactive,inactive,inactive,inactive,inactive,-4.91
O=c1[nH]c(=O)n([C@H]2C[C@H](O)[C@@H](CO)O2)cc1/C=C/Br,inactive,inactive,inactive,inactive,inactive,inactive,inactive,inactive,inactive,1.96
CCCCCCCCCCCCOCCCN,inactive,inactive,inactive,inactive,inactive,inactive,inactive,inactive,inactive,-4.56
CC(C)(C)CC(C)(C)c1cc(Cc2cc(C(C)(C)CC(C)(C)C)cc(-n3nc4ccccc4n3)c2O)c(O)c(-n2nc3ccccc3n2)c1,inactive,inactive,inactive,inactive,inactive,inactive,inactive,inactive,inactive,-2.05
CCCCCCCCCCCCCCCCCC(=O)OC[C@@H](O)[C@H]1OC[C@H](O)[C@H]1O,inactive,inactive,inactive,inactive,inactive,inactive,inactive,inactive,inactive,-10
C[C@H](CCCC(C)(C)O)[C@H]1CC[C@H]2[C@@H]3CC=C4C[C@@H](O)CC[C@]4(C)[C@H]3CC[C@]12C,inactive,inactive,inactive,inactive,inactive,inactive,inactive,inactive,inactive,2.18
CCCCC(CC)COS(=O)(=O)O (stereo not given),inactive,inactive,inactive,inactive,inactive,inactive,inactive,inactive,inactive,-16.9
CC(C)c1nc(N(C)S(C)(=O)=O)nc(-c2ccc(F)cc2)c1/C=C/C(O)CC(O)CC(=O)O (stereo not given),inactive,inactive,inactive,inactive,inactive,inactive,inactive,inactive,inactive,0.926
CCOc1ccc(NC(=S)Nc2ccc(OCC)cc2)cc1,inactive,inactive,inactive,inactive,inactive,inactive,inactive,inactive,inactive,43.1
O=C(O)C1=C(CSc2nnnn2CS(=O)(=O)O)CS[C@@H]2[C@H](NC(=O)[C@H](O)c3ccccc3)C(=O)N12,inactive,inactive,inactive,inactive,inactive,inactive,inactive,inactive,inactive,3.59
O=C(O)/C=C/c1ccccc1,inactive,inactive,inactive,inactive,inactive,inactive,inactive,inactive,inactive,5.56
FCOC(C(F)(F)F)C(F)(F)F,inactive,inactive,inactive,inactive,inactive,inactive,inactive,inactive,inactive,6.78
CC(C)(Oc1ccc(C2CCCc3ccccc32)cc1)C(=O)O (stereo not given),inactive,inactive,inactive,inactive,inactive,inactive,inactive,inactive,inactive,-10.9
O=C1c2ccccc2C(=O)C1c1ccc(Cl)cc1,inactive,inactive,inactive,inactive,inactive,inactive,inactive,inactive,inactive,-7.12
C=CC[C@@H]1/C=C(\C)C[C@H](C)C[C@H](OC)[C@H]2O[C@@](O)(C(=O)C(=O)N3CCCC[C@H]3C(=O)O[C@H](/C(C)=C/[C@@H]3CC[C@@H](O)[C@H](OC)C3)[C@H](C)[C@@H](O)CC1=O)[C@H](C)C[C@@H]2OC,1.41 µM (active),2.24 µM (active),1.69 µM (active),2 µM (active),1.78 µM (active),2 µM (active),1.78 µM (active),1.41 µM (active),0.338 µM (active),2.3
Cc1ncc(C[n+]2csc(CCOP(=O)(O)OP(=O)(O)O)c2C)c(N)n1,inactive,inactive,inactive,inactive,inactive,inactive,inactive,inactive,inactive,-1.51
